± gives the uncertainty stated by the source. Over roughly 9,900 compounds, “viability index relative to DMSO control” has its median near 1; the lowest 2% begin near 0.85. For the sample, the lowest values were picked, then their nearest neighbours and some compounds at random.

The subject of this assay is Plasmodium falciparum NF54 stage V gametocytes. Kind of assay: viability index relative to DMSO control (fraction); higher = less gametocyte killing. The conditions noted are these: 2.5 µM, incubation time: 72 h. The gist of the method:
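Compound at 2.5 µM was incubated for 72 hr at 37°C under low oxygen with P. falciparum NF54 stage V gametocytes (0.75% gametocytemia, 1.25% hematocrit, 10 µl, serum-free screening medium) in 1,536-well plates. Staining used 3 µl of 2.5 µM MitoTracker Red CMXRos plus 0.13% saponin for one to two hours, and red particles of 20–70 µm2 were counted in one imaged field per well. Each viability index is that count relative to the plate mean of solvent-only wells.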

Setting [1] is: library set: Broad Institute DOS.

Take `O=C(C1CCCCC1)N1[C@H](CO)[C@@H](c2ccccc2)C12CN(Cc1cccc(Cl)c1)C2`: where the note is “library set: Broad Institute Blood Stage”, the viability index was found to be 0.748 ± 0.048.
On to `O=C(C1CCOCC1)N1[C@H](CO)[C@@H](c2ccccc2)C12CN(Cc1cccc(Cl)c1)C2`, for which, under setting [1], the viability index is 1.1 ± 0.062.
The same measure, in the same setting: to `O=C(C1CCOCC1)N1[C@@H](CO)[C@@H](c2ccccc2)C12CN(Cc1cccc(Cl)c1)C2` belongs 1.103 ± 0.0018; to `O=C(C[C@H]1C[C@H]2c3cc(NS(=O)(=O)c4ccc(F)cc4)ccc3O[C@H]2[C@H](CO)O1)N1CCc2ccccc2C1`, 0.861 ± 0.059.
On the same count and under the same terms, to `C[C@@H]1CCn2nncc2COC[C@H]2CCCN2C1=O` belongs 1.04 ± 0.058.
As for `O=S(=O)(c1ccccc1)N1CCCCN2[C@H](CO)[C@@H](c3ccc(C#CC4CCCC4)cc3)[C@H]2C1`, under setting [1], the viability index is 1.03 ± 0.056.
The same measure, in the same setting: to `O=S(=O)(c1ccccc1)N1CCCCN2[C@H](C1)[C@@H](c1ccc(C#CC3CCCC3)cc1)[C@@H]2CO` belongs 0.907 ± 0.07.
Same read-out and setting: to `O=S(=O)(c1ccccc1)N1CCCCN2[C@@H](CO)[C@@H](c3ccc(C#CC4CCCC4)cc3)[C@@H]2C1` belongs 0.8429 ± 0.006; to `O=S(=O)(c1ccccc1)N1CCCCN2[C@H](C1)[C@H](c1ccc(C#CC3CCCC3)cc1)[C@@H]2CO`, 1.03 ± 0.031; to `O=S(=O)(c1ccccc1)N1CCCCN2[C@H](CO)[C@H](c3ccc(C#CC4CCCC4)cc3)[C@H]2C1`, 0.8253 ± 0.0077.
Still for that read-out and setting: then `O=S(=O)(c1ccccc1)N1CCCCN2[C@H](CO)[C@@H](c3ccc(C#CC4CCCC4)cc3)[C@@H]2C1`, with 1.01 ± 0.026; and `O=C(CN1CCOCC1)N1[C@H](CO)[C@H]2c3ccccc3NC[C@H]21`, with 1 ± 0.088; and `C[C@H]1CN([C@@H](C)CO)C(=O)c2cc(NC(=O)Nc3cccc4ccccc34)ccc2O[C@@H]1CN(C)S(=O)(=O)c1cccs1`, with 1.06 ± 0.026.
As for `CN(C)C(=O)c1cccc(-c2ccc3c(c2)[C@H]2[C@H](CCN2Cc2nccs2)[C@H](CO)N3)c1`, the viability index under setting [1] worked out at 0.818 ± 0.014.
With `CN(C)C(=O)c1cccc(-c2ccc3c(c2)[C@@H]2[C@@H](CCN2C(=O)c2cnccn2)[C@@H](CO)N3)c1`, the viability index under setting [1] was found to be 1.12 ± 0.032.
Same read-out and setting: then `CN(C)C(=O)c1cccc(-c2ccc3c(c2)[C@@H]2[C@@H](CCN2Cc2nccs2)[C@@H](CO)N3)c1`, with 0.785 ± 0.07.
The same measure, in the same setting: then `COc1ccccc1CN1CC[C@@H]2[C@H]1c1cc(-c3cccc(C(=O)N(C)C)c3)ccc1N[C@@H]2CO`, with 1.09 ± 0.028; and `CN(C)C(=O)c1cccc(-c2ccc3c(c2)[C@@H]2[C@@H](CCN2C(=O)c2cnccn2)[C@H](CO)N3)c1`, with 1.17 ± 0.072; and `CN(C)C(=O)c1cccc(-c2ccc3c(c2)[C@H]2[C@H](CCN2C(=O)c2cnccn2)[C@@H](CO)N3)c1`, with 1.16 ± 0.02.
The same measure, in the same setting: to `COc1ccccc1-c1ccc2c(c1)[C@H]1[C@H](CCN1Cc1ccccc1F)[C@@H](CO)N2` belongs 1.02 ± 0.035.
As to `COc1ccccc1CN1CC[C@@H]2[C@H]1c1cc(C3=CCCCC3)ccc1N[C@@H]2CO`, the viability index under setting [1] stood at 0.8126 ± 0.0046.
Turning to `COc1ccccc1CN1CC[C@@H]2[C@H](CO)Nc3ccc(-c4cccc(C(=O)N(C)C)c4)cc3[C@@H]21`, the viability index under setting [1] came out at 0.841 ± 0.072.
On the same count and under the same terms, then `CN(C)C(=O)c1cccc(-c2ccc3c(c2)[C@H]2[C@H](CCN2Cc2nccs2)[C@@H](CO)N3)c1`, with 1.18 ± 0.023; and `CN(C)C(=O)c1cccc(-c2ccc3c(c2)[C@H]2[C@H](CCN2C(=O)c2cnccn2)[C@H](CO)N3)c1`, with 1.1 ± 0.035; and `OC[C@@H]1Nc2ccc(C3=CCCCC3)cc2[C@@H]2[C@H]1CCN2Cc1nccs1`, with 1.06 ± 0.059.
